Assay outcomes as filed in PubChem BioAssay.
Vaccinia Venus – qHTS for Stage-Specific Inhibitors of Vaccinia Orthopoxvirus: Venus Reporter Primary qHTS | Vaccinia virus Venus reporter expression, fluorescence | Potency, µM (highest dose often 36.5 µM), for inactives: at the highest dose activity change, negative = inhibition, actives largely listed as inhibitors | 330,000 tested, 0.46% active; calls by dose curve; tested in A549 cells; also: nearly all actives have a fitted effect of over 30% in size
AMA1-RON2 inh – qHTS for Inhibitors of AMA1-RON; Towards Development of Antimalarial Drug Lead: Primary Screen | Plasmodium falciparum AMA1 (3D7) - RON2 peptide interaction | AlphaScreen AMA1-biotinylated RON2 peptide binding | Potency, µM (highest dose often 58.2 µM), for inactives: top-dose activity change, negative = inhibition, usual class: inhibitors | 360,000 tested, 0.2% active;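 also: 0% = vehicle wells and -100% = peptide control; nearly all actives have a fitted effect of over 45% in size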
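AMA1 (3D7) with his tag at 25 nM final met compounds first, then biotinylated RON2 peptide at 25 nM; detection used donor plus acceptor beads, 10 µg/mL apiece, read by AlphaScreen after 30 min at room temperature.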
Pf growth 48h – Primary qHTS for delayed death inhibitors of the malarial parasite plastid, 48 hour incubation; P. falciparum luciferase growth in erythrocytes, 48 h; Potency, µM (top dose mostly 28.7 µM), without a hit: at the highest dose activity change, negative = inhibition, most hits filed as inhibitors; 310,000 tested, 5.9% active; AID 504832, 2011
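First compound was added to culture medium, then infected red cells at 0.1% parasitemia and 2% hematocrit (final). After incubation at 37 C under 5% CO2, luciferase detection reagent was dispensed and light output recorded.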
Vaccinia mCherry – qHTS for Stage-Specific Inhibitors of Vaccinia Orthopoxvirus: mCherry Reporter Primary qHTS. Potency, µM (top dose mostly 36.5 µM), for inactives: at the highest dose activity change, negative = inhibition, most hits filed as inhibitors. Vaccinia virus mCherry reporter infection, fluorescence. 310,000 tested, 0.63% active; calls by dose curve; tested in A549 cells; also: nearly all actives have a fitted effect of over 35% in size
Pf growth 96h – Primary qHTS for delayed death inhibitors of the malarial parasite plastid, 96 hour incubation. P. falciparum luciferase reporter growth, 96 h. Potency, µM (titrated, usually from 28.7 µM), without a hit: top-dose activity change, negative = inhibition, actives largely listed as inhibitors. 320,000 tested, 6.9% active
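Compounds incubated with erythrocytes infected by luciferase-expressing P. falciparum (2% hematocrit, 0.05% parasitemia final) for 96 hours, 37 C in 5% CO2. Growth inhibition scored as decreased luciferase luminescence.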
Numbers without * were called inactive; i = inactive; ? = inconclusive; · = not tested or not shown; [ ] = dose if it differs, or a comment. Most compounds without a hit are left out; they make up all but 8.7% or so of the library. Unless noted, calls follow the shape of the dose curve; as a rule, active = well fitted curve in the direction sought with a large enough effect; inconclusive = small, poorly fitted or top-dose-only effect, or another doubt; inactive = no such curve, though single readings can be large; an effect the other way counts as inactive or inconclusive. Unless noted, % is scaled to controls: 0 for no effect and ±100 for the full control effect; potency is read from the fitted curve at half-maximal effect.

SMILES	Vaccinia Venus	AMA1-RON2 inh	Pf growth 48h	Vaccinia mCherry	Pf growth 96h
S=C(NCCCCc1ccccc1)NCc1ccccc1	·	22.9%	9.9%	·	?
Nc1nc(N)c2cc(Sc3ccc(Cl)cc3)ccc2n1	6.31µM*	-10.9%	·	?	·
O=C(COC(=O)c1ccc(O)cc1)Nc1cccc(S(=O)(=O)NC2=NCCC2)c1	·	-6.5%	?	·	6.57µM*
COc1cccc(OC)c1C1=NCC(=O)Nc2c1oc1ccc(Br)cc21	?	2.8%	?	?	1.85µM*
COc1cc(OC)cc(-c2c(C#Cc3ccsc3)c3cc(-c4ccc5c(c4)OCCO5)ccc3n2C)c1	-5.5%	14.7%	?	i	2.62µM*
CC(=O)C1=C(O)CC(c2ccccc2)CC1=NCCc1c(C)[nH]c2ccccc12 (stereo not drawn)	-24.9%	-2.1%	7.38µM*	-4.5%	-27.4%
O=C(CN(Cc1ccc(F)cc1)S(=O)(=O)c1ccccc1)N1CCCCC1	-13.1%	4.6%	?	·	4.15µM*
CCCn1c(C2CCCN2c2nc(C)cs2)nc2cc(Cl)c(Cl)cc21 (stereo not drawn)	?	-10.0%	?	-27.8%	?
Nn1c(C2CCCCC2)nc2ccccc2c1=O	·	7.4%	-18.1%	·	-38.4%
O=S(=O)(c1ccc(OCC(O)CN2CCN(c3ccccc3)CC2)cc1)N1CCOCC1 (stereo not drawn)	-11.9%	20.6%	-13.7%	-6.0%	6.1%[5.75 µM]
COc1ccc(-c2oc(/N=C/N3CCOCC3)c(C#N)c2-c2ccc(OC)cc2)cc1	·	-24.2%	6.57µM*	·	·
Cc1cc(-c2cc(C(=O)O)c3ccccc3n2)c(C)s1	-4.9%	-0.8%	15.8%	i	1.65µM*
CC(=O)Nc1sc2c(c1C(c1ccc(Cl)cc1)N1CCOCC1)CCCC2 (stereo not drawn)	0.0%	-17.0%	·	-3.8%	1.31µM*
C=CCn1c(NCCc2ccccc2)nc2c1c(=O)n(C)c(=O)n2C	?	-6.7%	-12.5%	?	-6.6%
CCNC(=O)NC(=O)C(C)SCc1ccccc1C (stereo not drawn)	-7.5%	16.5%	11.9%	-13.2%	6.57µM*
CCOC(=O)c1ccc(Nc2c(-c3cccc(O)c3)nc3nc[nH]n23)cc1	-0.3%	·	·	-8.0%	·
COC(=O)[C@@]12CCCCN1[C@H](c1ccc(SC3CCCCC3)cc1)[C@H]1C(=O)N(C)C(=O)[C@H]12	-18.9%	-5.8%	?	-10.6%	?
Cc1cccn2c(=O)c3cc(C(=O)NC(C)c4ccccc4)c(=N)n(CCCn4ccnc4)c3nc12 (stereo not drawn)	-17.9%	-3.8%	0.415µM*	-12.4%	0.415µM*
COc1cc2ccccc2cc1C(=O)N1CC(C)CC(C)C1 (stereo not drawn)	·	0.0%	0.329µM*	·	0.294µM*
O=C(NCCc1cccs1)c1ccc(Cn2c(SCc3ccc(F)cc3)nc3cccnc32)cc1	-12.6%	·	·	-6.8%	·
CCOC(=O)C(Cc1ccccc1)NC(=O)CCc1c(C)nc2nc(C)nn2c1C (stereo not drawn)	1.8%	-11.5%	5.8%	8.8%	7.38µM*
CCOc1ccc(NC(=O)CCNc2c(N3CCCC3)c(=O)c2=O)cc1	-11.6%	-0.5%	2.3%	-11.0%	53.9%
Cc1cc(N2CCN(C)CC2)nc2ccc(NC(=S)NCCCN3CCc4ccccc4C3)cc12	-27.3%	-15.1%	?	-26.0%	24.0%
OC(CN1CCN(c2ccccn2)CC1)Cn1c2ccc(Cl)cc2c2cc(Cl)ccc21 (stereo not drawn)	?	-4.1%	1.65µM*	?	·
O=C(Nc1ccc(F)cc1F)c1cc(-c2ccc(Cl)cc2)on1	4.0%	·	·	-7.5%	·
O=Nc1c(-c2ccccc2)cc2ccccn12	·	5.7%	4.65µM*	·	9.28µM*
Cc1cc(C)cc(N2CCn3c2nc2c3c(=O)n(Cc3ccc(Cl)cc3)c(=O)n2C)c1	3.0%	·	·	2.2%	·
